Screens: PubChem BioAssay, National Center for Advancing Translational Sciences (NCATS)
Most compounds without a hit are left out; they make up all but 11% or so of the library.
PNC assembly inh – blocks assembly of the perinucleolar compartment | hit rate 3.1% among 140,000 | PC3M PTB-GFP, PNC prevalence imaging, 16 h; active compounds read low | activity change (PNC), negative = inhibition, % at 10 µM;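 active = readout at or below -70, meaning at least 70% loss of cells showing the perinucleolar compartment, a nuclear body marking cancer cells; inconclusive = readout between -30 and a set limit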;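 also: plate controls were DMSO wells for no effect and camptothecin positive control wells for full effect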
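Compounds are pinned in duplicate onto adhered PC3M cells stably expressing GFP-tagged PTB and incubated 16 h at 37 C. Cells are then fixed, nuclei stained with Hoechst, and PNC-positive cells counted.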
ALDH1A1 inh – blocks purified human ALDH1A1 activity; Purified ALDH1A1, NADH fluorescence, propionaldehyde substrate; Potency, µM (series often up to 75.3 µM), for inactives: at the top dose activity, negative = inhibition, actives largely listed as inhibitors; hit rate 7.3% among 220,000;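 also: potency is read from the fitted curve at half-maximal effect; plate controls were no enzyme wells and a reference inhibitor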
HPGD inh – HPGD (human) dehydrogenase inhibition; P15428; purified HPGD, NADH fluorescence kinetic, PGE2 substrate; Potency, µM, for inactives: at the highest dose activity change, negative = inhibition, most hits filed as inhibitors; hit rate 4.3% among 150,000; AID 894; also: potency is read from the fitted curve at half-maximal effect
Target sequence (P15428 whole entry, looked up): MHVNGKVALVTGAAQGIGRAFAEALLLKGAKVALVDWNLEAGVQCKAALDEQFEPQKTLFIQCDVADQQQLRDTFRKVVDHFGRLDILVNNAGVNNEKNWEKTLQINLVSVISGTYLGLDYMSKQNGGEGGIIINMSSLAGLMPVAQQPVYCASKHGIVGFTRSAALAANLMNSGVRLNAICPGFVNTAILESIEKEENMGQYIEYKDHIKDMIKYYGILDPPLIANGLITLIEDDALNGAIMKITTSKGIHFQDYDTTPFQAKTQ
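20 nM HPGD preincubated 15 min at room temperature with compound in 50 mM Tris-HCl pH 8, 0.01% Tween 20. Started with 1 mM NAD+ and 30 uM prostaglandin E2; NADH fluorescence (360/450 nm) read 5 times over 30-s intervals, last minus first.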
The depositor's hits bear a star; ? = inconclusive; · = no result shown; ! = a repeat was not active; [ ] = remark or other dose. Unless noted, calls follow the shape of the dose curve; as a rule, active = well fitted inhibition curve with a large enough effect (not every such curve was filed as active); inconclusive = small, poorly fitted or top-dose-only effect, or another doubt; inactive = no such curve, though single readings can be large or run the other way. Unless noted, % is scaled to controls: 0 for no effect and ±100 for the full control effect.

SMILES | PNC assembly inh | ALDH1A1 inh | HPGD inh
COCCNCC(=O)NC12CC3CC(CC(C3)C1)C2 | 27 | -1% | -7%
O=C1OC(C(=O)NCc2ccccc2)Cc2ccccc21 (configuration not stated) | · | -7% | ·
ClC1(Cl)CC1Cn1cnc2ccccc21 (configuration not stated) | · | -8% | ·
Oc1ccccc1C1Nc2cccc3cccc(c23)N1 | 60 | 24µM* | ?
CC(=NC(C)C)C1=C(O)C(C)OC1=O (configuration not stated) | 2 | 6% | 0%
COc1ccc2oc(=O)c(/C(C)=N/NC(=O)c3ccncc3)cc2c1 | 1 | -21% | -9%
Cc1cc(/C=C2/C(=O)NN(c3ccccc3)C2=O)c(C)n1-c1ccc(O)cc1 | 91 | ? | -28%
O=C(CCCCCN1C(=O)c2ccccc2C1=O)Nc1nccs1 | ? | -1% | 7.1µM*
COC(=O)C1=C(C(=O)OC)[C@@H]2N(C)c3ccc(OC)cc3[C@@]23C[C@@H](C(=O)OC)N(C(C)=O)C3=N1 | · | 3%[13.5 µM] | -5%
CCCCCCCCC(=O)N/N=C(\C)c1ccco1 | -6 | 5% | -7%
CCC(C)/C(C)=N/NC(=O)c1cn(-c2ccccc2)nc1-c1ccccc1 (configuration not stated) | 27 | 6.3µM* | 0%
CCN(CC)CCNC(=O)C(=O)NCC1OCCN1S(=O)(=O)c1ccc([N+](=O)[O-])cc1 (configuration not stated) | ? | -2% | -3%
C/C(=N\NC(=S)NCc1ccccc1)c1ccc2ccccc2c1 | -99* | 3% | -5%
O=c1cc(N2CCCC2)c(-c2ccccc2)n[nH]1 | · | -7% | ·
O=C(O)Cc1c[nH]c2ccc(O)cc12 | · | ? | 22µM*
O=C(CNS(=O)(=O)c1cccs1)NCc1ccccc1 | · | 12% | ·
COc1cc(C(=O)NC(=S)Nc2cccc(-c3cc4ccccc4oc3=O)c2)cc(OC)c1OC | -19 | 14µM* | -6%
CC(=Nc1ccccc1)C1=C(O)CSC1=O | -12 | 25µM* | -18%
CCOc1ccc(C2c3[nH]c4ccccc4c3CCN2C(=O)Cn2cncn2)cc1 (configuration not stated) | · | 10% | ·
CCOc1cc(-c2cc(-c3ccc(C)cc3)nc(N)c2C#N)ccc1O | 1 | -11% | -24%
Nc1ccccc1C(=O)CC(N)C(=O)O (configuration not stated) | · | -10% | -2%
O=C(Cn1nc(-c2ccccc2Cl)ccc1=O)Nc1ccccc1-c1ccccc1 | · | 0% | ·
COc1ccc(SCC(=O)Nc2ccccc2Cl)cc1 | · | -11% | ·
O=C(c1ccc2ccccc2c1)N1CCN(c2ccc([N+](=O)[O-])c(N3CCOCC3)c2)CC1 | ? | ? | -17%
CC(C)CCNC(=O)c1ccc(C2SCC(=O)N2Cc2ccco2)cc1 (configuration not stated) | -110* | ? | ?
SMILES | PNC assembly inh | ALDH1A1 inh | HPGD inh
CC(=O)Nc1cccc(CNCc2cccc(NC(C)=O)c2)c1 | · | -3% | ·
O=C(NNC(=O)c1cccs1)Nc1cccc(Cl)c1 | 14 | 1% | -14%
CC(NC(=O)C12CC3(C)CC(C)(CC(C)(C3)C1)C2)C(=O)O (configuration not stated) | · | 2% | ·
CC(C)NS(=O)(=O)c1ccc(OCC(=O)NCCC2=CCCCC2)cc1 | -25 | -15% | -4%
CC(=O)c1sc(NC(=O)COc2ccc(C(C)C)c(C)c2)nc1C | · | -1% | ·
CCOC(=O)c1ccc(NC(=O)COc2ccccc2CNC2CCCC2)cc1 | · | -8% | ·
C[C@]1(c2ccccc2)O[C@@H]2C[C@@H]3[C@@H]4CCC5=CC(=O)C=C[C@@]5(C)[C@]4(F)[C@H](O)C[C@]3(C)[C@@]2(C(=O)CO)O1 | · | 12%[13.5 µM] | -3%
CC1(C)CC(=O)N(c2ccccc2)C1(C)O (configuration not stated) | -86* | 3% | -13%
CCOC(=O)c1ccc(NC(=O)CN2CCc3ccccc3C2)cc1 | -12 | 14µM* | -26%
CCOC(=O)C1=C(O)/C(=C/c2cc(OC)c(O)c(OC)c2)SC1=Nc1ccc(OC)cc1 | ? | 0% | -20%
O=S(=O)(NCCNC/C=C/c1ccc(Br)cc1)c1cccc2cnccc12 | · | 22µM*! | -25%
CC1=CC(=O)N(c2ccc(C)cc2)C1c1ccc(Cl)cc1 (configuration not stated) | 33 | -2% | 22µM*
Cc1ccc(-n2nnnc2SCC(=O)NNC(=O)c2ccco2)cc1C | 23 | ? | 3%
COC(=O)C1=C(C)NC(C)=C(C(=O)OC)C1c1ccc(-c2cccc(Cl)c2Cl)o1 | 5 | ? | ?
COc1ccccc1NC(=O)CC1SC(=N)N(c2ccccc2)C1=O (configuration not stated) | · | -6% | ·
Cc1ccc(-n2nc(C)c3c2OC(N)=C(C#N)C3c2ccc(F)cc2)cc1 (configuration not stated) | -8 | 4% | -4%
NC(=O)C1(NC(=O)[C@@H]2CC3(CC(c4cccc(NC(=O)[C@@H]5CCC(=O)N5)c4)=NO3)CN2C(=O)c2cnccn2)CC1 (some centres not stated) | -2 | 22µM* | -13%
